Reference: article PMC11006913

Legend:
Test in all cases: PBM; 200 nM protein, PBS
Conditions in all cases: dsDNA, one strand shown
HESX1 [1] = target: HESX1 (Homo sapiens, UniProt Q9UBX0 95-180, R165K)
HESX1 [2] = target: HESX1 (Homo sapiens, UniProt Q9UBX0 95-180)
SHOX [3] = target: SHOX (Homo sapiens, UniProt O15266 103-189)
ALX4 = ALX4 (Homo sapiens, UniProt Q9H161 200-286, Q225E)
MSX2 = MSX2 (Homo sapiens, UniProt P35548 130-214, R199I)
ALX1 [4] = target: ALX1 (Homo sapiens, UniProt Q15699 118-204, L144V)
Sequence of ALX1 (Homo sapiens, UniProt Q15699 118-204, L144V) (Q15699 118-204 L144V): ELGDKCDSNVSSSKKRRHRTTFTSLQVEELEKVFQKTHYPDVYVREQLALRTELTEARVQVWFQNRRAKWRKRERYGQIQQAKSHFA

ALX3 [5] = target: ALX3 (Homo sapiens, UniProt O95076 139-225, N203Q)
Sequence of ALX3 (Homo sapiens, UniProt O95076 139-225, N203Q) (O95076 139-225 N203Q): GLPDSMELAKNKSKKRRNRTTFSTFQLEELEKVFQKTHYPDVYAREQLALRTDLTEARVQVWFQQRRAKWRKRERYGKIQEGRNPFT

SHOX [6] = target: SHOX (Homo sapiens, UniProt O15266 103-189, R173C)
Sequence of SHOX (Homo sapiens, UniProt O15266 103-189, R173C) (O15266 103-189 R173C): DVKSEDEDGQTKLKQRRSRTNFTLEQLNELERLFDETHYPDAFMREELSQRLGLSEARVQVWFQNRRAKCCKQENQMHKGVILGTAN

ALX1 [7] = target: ALX1 (Homo sapiens, UniProt Q15699 118-204, L144R)
Sequence of ALX1 (Homo sapiens, UniProt Q15699 118-204, L144R) (Q15699 118-204 L144R): as the sequence (Q15699 118-204 L144V) above, with V27R counted along it

ALX3 [8] = target: ALX3 (Homo sapiens, UniProt O95076 139-225)
Sequence of ALX3 (Homo sapiens, UniProt O95076 139-225) (O95076 139-225): as the sequence (O95076 139-225 N203Q) above, with Q65N counted along it

PROP1 [9] = target: PROP1 (Homo sapiens, UniProt O75360 56-141)
Sequence of PROP1 (Homo sapiens, UniProt O75360 56-141) (O75360 56-141): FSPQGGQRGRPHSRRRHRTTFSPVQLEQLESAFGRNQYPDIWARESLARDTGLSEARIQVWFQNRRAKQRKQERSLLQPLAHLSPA

HESX1 [10] = target: HESX1 (Homo sapiens, UniProt Q9UBX0 95-180, R109Q)
Sequence of HESX1 (Homo sapiens, UniProt Q9UBX0 95-180, R109Q) (Q9UBX0 95-180 R109Q): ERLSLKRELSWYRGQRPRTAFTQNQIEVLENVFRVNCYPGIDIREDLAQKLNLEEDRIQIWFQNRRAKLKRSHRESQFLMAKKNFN

PROP1 [11] = target: PROP1 (Homo sapiens, UniProt O75360 56-141, R99H)
Sequence of PROP1 (Homo sapiens, UniProt O75360 56-141, R99H) (O75360 56-141 R99H): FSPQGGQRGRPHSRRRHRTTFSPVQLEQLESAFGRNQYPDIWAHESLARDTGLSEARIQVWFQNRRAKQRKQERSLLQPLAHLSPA

ALX3 [12] = target: ALX3 (Homo sapiens, UniProt O95076 139-225, L168Q)
Sequence of ALX3 (Homo sapiens, UniProt O95076 139-225, L168Q) (O95076 139-225 L168Q): as the sequence (O95076 139-225 N203Q) above, with L30Q, Q65N counted along it

HESX1 [13] = target: HESX1 (Homo sapiens, UniProt Q9UBX0 95-180, P111T)
Sequence of HESX1 (Homo sapiens, UniProt Q9UBX0 95-180, P111T) (Q9UBX0 95-180 P111T): as the sequence (Q9UBX0 95-180 R109Q) above, with Q15R, P17T counted along it

ALX3 [14] = target: ALX3 (Homo sapiens, UniProt O95076 139-225, L168V)
Sequence of ALX3 (Homo sapiens, UniProt O95076 139-225, L168V) (O95076 139-225 L168V): as the sequence (O95076 139-225 N203Q) above, with L30V, Q65N counted along it

PROP1 [15] = target: PROP1 (Homo sapiens, UniProt O75360 56-141, F88S)
Sequence of PROP1 (Homo sapiens, UniProt O75360 56-141, F88S) (O75360 56-141 F88S): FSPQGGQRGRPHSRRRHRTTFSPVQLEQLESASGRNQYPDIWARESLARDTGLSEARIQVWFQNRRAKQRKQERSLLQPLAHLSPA

HESX1 [16] = target: HESX1 (Homo sapiens, UniProt Q9UBX0 95-180, F115L)
Sequence of HESX1 (Homo sapiens, UniProt Q9UBX0 95-180, F115L) (Q9UBX0 95-180 F115L): as the sequence (Q9UBX0 95-180 R109Q) above, with Q15R, F21L counted along it

ALX1 [17] = target: ALX1 (Homo sapiens, UniProt Q15699 118-204)
Sequence of ALX1 (Homo sapiens, UniProt Q15699 118-204) (Q15699 118-204): as the sequence (Q15699 118-204 L144V) above, with V27L counted along it

ALX3 [18] = target: ALX3 (Homo sapiens, UniProt O95076 139-225, N203S)
Sequence of ALX3 (Homo sapiens, UniProt O95076 139-225, N203S) (O95076 139-225 N203S): as the sequence (O95076 139-225 N203Q) above, with Q65S counted along it

Sequence of ALX4 (Q9H161 200-286 Q225E): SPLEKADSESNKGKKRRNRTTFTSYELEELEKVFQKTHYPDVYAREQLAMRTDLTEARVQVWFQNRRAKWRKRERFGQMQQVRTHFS
Sequence of MSX2 (P35548 130-214 R199I): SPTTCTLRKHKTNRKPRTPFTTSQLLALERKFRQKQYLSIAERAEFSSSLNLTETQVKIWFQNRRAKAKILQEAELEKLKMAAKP
Sequence of HESX1 (Homo sapiens, UniProt Q9UBX0 95-180, R165K) (Q9UBX0 95-180 R165K): as the sequence (Q9UBX0 95-180 R109Q) above, with Q15R, R71K counted along it
Sequence of SHOX (Homo sapiens, UniProt O15266 103-189) (O15266 103-189): as the sequence (O15266 103-189 R173C) above, with C71R counted along it
Sequence of HESX1 (Homo sapiens, UniProt Q9UBX0 95-180) (Q9UBX0 95-180): as the sequence (Q9UBX0 95-180 R109Q) above, with Q15R counted along it

Row | Sequence | binding signal (HESX1 [1]) | binding signal (HESX1 [2]) | binding signal (SHOX [3]) | binding signal (ALX4) | binding signal (MSX2) | binding signal (ALX1 [4]) | binding signal (ALX3 [5]) | binding signal (SHOX [6]) | binding signal (ALX1 [7]) | binding signal (ALX3 [8]) | binding signal (PROP1 [9]) | binding signal (HESX1 [10]) | binding signal (PROP1 [11]) | binding signal (ALX3 [12]) | binding signal (HESX1 [13]) | binding signal (ALX3 [14]) | binding signal (PROP1 [15]) | binding signal (HESX1 [16]) | binding signal (ALX1 [17]) | binding signal (ALX3 [18])
1 | ATTAATGC | 8.93 upbm affinity estimate (log intensity, higher = more binding, comparable within an allelic series) | 9.02 upbm affinity estimate (log intensity, higher = more binding, comparable within an allelic series) |  |  |  |  |  |  |  |  |  |  |  |  |  |  |  |  |  | 
2 | ATAATTGG | 13.5 upbm affinity estimate (log intensity, higher = more binding, comparable within an allelic series) | 13.4 upbm affinity estimate (log intensity, higher = more binding, comparable within an allelic series) | 12.6 upbm affinity estimate (log intensity, higher = more binding, comparable within an allelic series) | 13.7 upbm affinity estimate (log intensity, higher = more binding, comparable within an allelic series) | 13.1 upbm affinity estimate (log intensity, higher = more binding, comparable within an allelic series) | 12 upbm affinity estimate (log intensity, higher = more binding, comparable within an allelic series) | 8.37 upbm affinity estimate (log intensity, higher = more binding, comparable within an allelic series) | 9.98 upbm affinity estimate (log intensity, higher = more binding, comparable within an allelic series) | 11.7 upbm affinity estimate (log intensity, higher = more binding, comparable within an allelic series) | 12.6 upbm affinity estimate (log intensity, higher = more binding, comparable within an allelic series) | 11.7 upbm affinity estimate (log intensity, higher = more binding, comparable within an allelic series) | 10 upbm affinity estimate (log intensity, higher = more binding, comparable within an allelic series) | 12 upbm affinity estimate (log intensity, higher = more binding, comparable within an allelic series) | 10.9 upbm affinity estimate (log intensity, higher = more binding, comparable within an allelic series) | 12.1 upbm affinity estimate (log intensity, higher = more binding, comparable within an allelic series) | 10.4 upbm affinity estimate (log intensity, higher = more binding, comparable within an allelic series) | 7.6 upbm affinity estimate (log intensity, higher = more binding, comparable within an allelic series) | 8.41 upbm affinity estimate (log intensity, higher = more binding, comparable within an allelic series) | 12.6 upbm affinity estimate (log intensity, higher = more binding, comparable within an allelic series) | 8.55 upbm affinity estimate (log intensity, higher = more binding, comparable within an allelic series)
3 | AATTATAA | 11.6 upbm affinity estimate (log intensity, higher = more binding, comparable within an allelic series) | 11.7 upbm affinity estimate (log intensity, higher = more binding, comparable within an allelic series) | 11.4 upbm affinity estimate (log intensity, higher = more binding, comparable within an allelic series) | 13.1 upbm affinity estimate (log intensity, higher = more binding, comparable within an allelic series) | 12.4 upbm affinity estimate (log intensity, higher = more binding, comparable within an allelic series) | 11.5 upbm affinity estimate (log intensity, higher = more binding, comparable within an allelic series) | 8.51 upbm affinity estimate (log intensity, higher = more binding, comparable within an allelic series) | 9.09 upbm affinity estimate (log intensity, higher = more binding, comparable within an allelic series) | 11.2 upbm affinity estimate (log intensity, higher = more binding, comparable within an allelic series) | 12.4 upbm affinity estimate (log intensity, higher = more binding, comparable within an allelic series) | 11 upbm affinity estimate (log intensity, higher = more binding, comparable within an allelic series) | 8.29 upbm affinity estimate (log intensity, higher = more binding, comparable within an allelic series) | 10.8 upbm affinity estimate (log intensity, higher = more binding, comparable within an allelic series) | 10.4 upbm affinity estimate (log intensity, higher = more binding, comparable within an allelic series) | 10.4 upbm affinity estimate (log intensity, higher = more binding, comparable within an allelic series) | 9.95 upbm affinity estimate (log intensity, higher = more binding, comparable within an allelic series) | 7.93 upbm affinity estimate (log intensity, higher = more binding, comparable within an allelic series) | 7.89 upbm affinity estimate (log intensity, higher = more binding, comparable within an allelic series) | 12.1 upbm affinity estimate (log intensity, higher = more binding, comparable within an allelic series) | 8.6 upbm affinity estimate (log intensity, higher = more binding, comparable within an allelic series)
4 | AATTAGTG | 12.1 upbm affinity estimate (log intensity, higher = more binding, comparable within an allelic series) | 12.2 upbm affinity estimate (log intensity, higher = more binding, comparable within an allelic series) | 12 upbm affinity estimate (log intensity, higher = more binding, comparable within an allelic series) | 13.2 upbm affinity estimate (log intensity, higher = more binding, comparable within an allelic series) | 12.6 upbm affinity estimate (log intensity, higher = more binding, comparable within an allelic series) | 11.8 upbm affinity estimate (log intensity, higher = more binding, comparable within an allelic series) | 8.36 upbm affinity estimate (log intensity, higher = more binding, comparable within an allelic series) | 9.65 upbm affinity estimate (log intensity, higher = more binding, comparable within an allelic series) | 11.4 upbm affinity estimate (log intensity, higher = more binding, comparable within an allelic series) | 12.4 upbm affinity estimate (log intensity, higher = more binding, comparable within an allelic series) | 11.3 upbm affinity estimate (log intensity, higher = more binding, comparable within an allelic series) | 9.26 upbm affinity estimate (log intensity, higher = more binding, comparable within an allelic series) | 11.4 upbm affinity estimate (log intensity, higher = more binding, comparable within an allelic series) | 10.7 upbm affinity estimate (log intensity, higher = more binding, comparable within an allelic series) | 10.9 upbm affinity estimate (log intensity, higher = more binding, comparable within an allelic series) | 10.1 upbm affinity estimate (log intensity, higher = more binding, comparable within an allelic series) | 7.69 upbm affinity estimate (log intensity, higher = more binding, comparable within an allelic series) | 7.88 upbm affinity estimate (log intensity, higher = more binding, comparable within an allelic series) | 12.5 upbm affinity estimate (log intensity, higher = more binding, comparable within an allelic series) | 8.46 upbm affinity estimate (log intensity, higher = more binding, comparable within an allelic series)
5 | CCCAGGCG | 6.31 upbm affinity estimate (log intensity, higher = more binding, comparable within an allelic series) | 6.34 upbm affinity estimate (log intensity, higher = more binding, comparable within an allelic series) | 6.92 upbm affinity estimate (log intensity, higher = more binding, comparable within an allelic series) |  |  |  |  | 7.04 upbm affinity estimate (log intensity, higher = more binding, comparable within an allelic series) |  |  |  | 6.42 upbm affinity estimate (log intensity, higher = more binding, comparable within an allelic series) |  |  | 6.32 upbm affinity estimate (log intensity, higher = more binding, comparable within an allelic series) |  |  | 6.49 upbm affinity estimate (log intensity, higher = more binding, comparable within an allelic series) |  | 
6 | TAATTGGA | 13.4 upbm affinity estimate (log intensity, higher = more binding, comparable within an allelic series) | 13.3 upbm affinity estimate (log intensity, higher = more binding, comparable within an allelic series) | 12.6 upbm affinity estimate (log intensity, higher = more binding, comparable within an allelic series) | 13.7 upbm affinity estimate (log intensity, higher = more binding, comparable within an allelic series) | 13 upbm affinity estimate (log intensity, higher = more binding, comparable within an allelic series) | 12 upbm affinity estimate (log intensity, higher = more binding, comparable within an allelic series) | 8.38 upbm affinity estimate (log intensity, higher = more binding, comparable within an allelic series) | 9.96 upbm affinity estimate (log intensity, higher = more binding, comparable within an allelic series) | 11.7 upbm affinity estimate (log intensity, higher = more binding, comparable within an allelic series) | 12.7 upbm affinity estimate (log intensity, higher = more binding, comparable within an allelic series) | 11.8 upbm affinity estimate (log intensity, higher = more binding, comparable within an allelic series) | 9.97 upbm affinity estimate (log intensity, higher = more binding, comparable within an allelic series) | 12 upbm affinity estimate (log intensity, higher = more binding, comparable within an allelic series) | 10.9 upbm affinity estimate (log intensity, higher = more binding, comparable within an allelic series) | 11.9 upbm affinity estimate (log intensity, higher = more binding, comparable within an allelic series) | 10.3 upbm affinity estimate (log intensity, higher = more binding, comparable within an allelic series) | 7.7 upbm affinity estimate (log intensity, higher = more binding, comparable within an allelic series) | 8.04 upbm affinity estimate (log intensity, higher = more binding, comparable within an allelic series) | 12.7 upbm affinity estimate (log intensity, higher = more binding, comparable within an allelic series) | 8.55 upbm affinity estimate (log intensity, higher = more binding, comparable within an allelic series)
7 | GAGGGGGC | 6.47 upbm affinity estimate (log intensity, higher = more binding, comparable within an allelic series) | 6.37 upbm affinity estimate (log intensity, higher = more binding, comparable within an allelic series) |  |  |  |  |  |  |  |  |  | 6.41 upbm affinity estimate (log intensity, higher = more binding, comparable within an allelic series) |  |  | 6.44 upbm affinity estimate (log intensity, higher = more binding, comparable within an allelic series) |  |  | 6.41 upbm affinity estimate (log intensity, higher = more binding, comparable within an allelic series) |  | 
8 | AATTAGCC | 11.4 upbm affinity estimate (log intensity, higher = more binding, comparable within an allelic series) | 11.5 upbm affinity estimate (log intensity, higher = more binding, comparable within an allelic series) | 11.9 upbm affinity estimate (log intensity, higher = more binding, comparable within an allelic series) | 12.6 upbm affinity estimate (log intensity, higher = more binding, comparable within an allelic series) | 12.1 upbm affinity estimate (log intensity, higher = more binding, comparable within an allelic series) | 11.2 upbm affinity estimate (log intensity, higher = more binding, comparable within an allelic series) | 8.15 upbm affinity estimate (log intensity, higher = more binding, comparable within an allelic series) | 9.22 upbm affinity estimate (log intensity, higher = more binding, comparable within an allelic series) | 10.8 upbm affinity estimate (log intensity, higher = more binding, comparable within an allelic series) | 12.3 upbm affinity estimate (log intensity, higher = more binding, comparable within an allelic series) |  | 8.71 upbm affinity estimate (log intensity, higher = more binding, comparable within an allelic series) | 10.8 upbm affinity estimate (log intensity, higher = more binding, comparable within an allelic series) | 10.1 upbm affinity estimate (log intensity, higher = more binding, comparable within an allelic series) | 10.2 upbm affinity estimate (log intensity, higher = more binding, comparable within an allelic series) | 9.65 upbm affinity estimate (log intensity, higher = more binding, comparable within an allelic series) |  | 7.46 upbm affinity estimate (log intensity, higher = more binding, comparable within an allelic series) | 12.4 upbm affinity estimate (log intensity, higher = more binding, comparable within an allelic series) | 8.23 upbm affinity estimate (log intensity, higher = more binding, comparable within an allelic series)
9 | AATTAACT | 12.1 upbm affinity estimate (log intensity, higher = more binding, comparable within an allelic series) | 12.2 upbm affinity estimate (log intensity, higher = more binding, comparable within an allelic series) | 11.8 upbm affinity estimate (log intensity, higher = more binding, comparable within an allelic series) | 13.4 upbm affinity estimate (log intensity, higher = more binding, comparable within an allelic series) | 12.4 upbm affinity estimate (log intensity, higher = more binding, comparable within an allelic series) | 11.7 upbm affinity estimate (log intensity, higher = more binding, comparable within an allelic series) | 8.48 upbm affinity estimate (log intensity, higher = more binding, comparable within an allelic series) | 9.37 upbm affinity estimate (log intensity, higher = more binding, comparable within an allelic series) | 11.4 upbm affinity estimate (log intensity, higher = more binding, comparable within an allelic series) | 12.5 upbm affinity estimate (log intensity, higher = more binding, comparable within an allelic series) | 11.5 upbm affinity estimate (log intensity, higher = more binding, comparable within an allelic series) | 9.2 upbm affinity estimate (log intensity, higher = more binding, comparable within an allelic series) | 11.4 upbm affinity estimate (log intensity, higher = more binding, comparable within an allelic series) | 10.7 upbm affinity estimate (log intensity, higher = more binding, comparable within an allelic series) | 10.7 upbm affinity estimate (log intensity, higher = more binding, comparable within an allelic series) | 10.2 upbm affinity estimate (log intensity, higher = more binding, comparable within an allelic series) | 7.8 upbm affinity estimate (log intensity, higher = more binding, comparable within an allelic series) | 7.81 upbm affinity estimate (log intensity, higher = more binding, comparable within an allelic series) | 12.3 upbm affinity estimate (log intensity, higher = more binding, comparable within an allelic series) | 8.69 upbm affinity estimate (log intensity, higher = more binding, comparable within an allelic series)
10 | GGAGCGCA | 6.3 upbm affinity estimate (log intensity, higher = more binding, comparable within an allelic series) | 6.37 upbm affinity estimate (log intensity, higher = more binding, comparable within an allelic series) | 7.21 upbm affinity estimate (log intensity, higher = more binding, comparable within an allelic series) |  |  |  |  | 7.1 upbm affinity estimate (log intensity, higher = more binding, comparable within an allelic series) |  |  |  | 6.4 upbm affinity estimate (log intensity, higher = more binding, comparable within an allelic series) |  |  | 6.31 upbm affinity estimate (log intensity, higher = more binding, comparable within an allelic series) |  |  | 6.34 upbm affinity estimate (log intensity, higher = more binding, comparable within an allelic series) |  | 
